This passage reports sensor-assay potency score (higher = more potent) results from the OligoGym collection.
Further: reference of the scale not given here.

One experiment deals with CTNNBL1. Nature of the experiment: pooled miR-30 sensor sort-seq; sequence = guide strand. Particulars: shRNA.
AAGCACATCGATTCCATCCAGC displayed a sensor-assay potency score (higher = more potent) of -0.642.
Same read-out and setting: the result for ATCTGTATTATCGTGTCCGAGC reads -1.22; that for TTTTTTTGTCATCATCCGCTTC, -0.298.
Sequence ATCTCTGTCAATAATCTGCAGC returned a sensor-assay potency score (higher = more potent) of -0.982.
In the case of TATCGTGTCCGAGCAAGCCGAG, the sensor-assay potency score (higher = more potent) is -1.14.
In turn, TTGTCTGGAAACTTAATCCGCA gave a sensor-assay potency score (higher = more potent) of -0.219.

The target in a further experiment is CTSB. Described as above. To be noted: shRNA.
In turn, ATAGTTGACCAGCTCATCCGAC had a sensor-assay potency score (higher = more potent) of -0.423.
Sequence TATCCGTAGTGCTTGTCCTGTT came in with a sensor-assay potency score (higher = more potent) of -0.438.
The sequence TTGGTGTGGATGCAGATCCGGT gave a sensor-assay potency score (higher = more potent) of -1.05.
With TTGGCAACCAGCCAGTAGGGTG, the sensor-assay potency score (higher = more potent) is -1.27.
Sequence TAAACATAACTCTCTGGGGTGG returned a sensor-assay potency score (higher = more potent) of -0.755.
Regarding TCACAGATCTTGCTACACTTGG, the sensor-assay potency score (higher = more potent) is -0.121.
In the case of TTTGTTGACATAGTTGACCAGC, the sensor-assay potency score (higher = more potent) was -0.0911.
For the sequence TTGTCCAGAAGTTCCAAGCTTC, the sensor-assay potency score (higher = more potent) is -0.113.
For TTCTATTAAAGAATCATGCTGA, the sensor-assay potency score (higher = more potent) came to 0.656.
On to TTGTAGGTCGGGCTGTAGCCAG, for which the sensor-assay potency score (higher = more potent) was -1.22.
TTGTCCTGTTTGTAGGTCGGGC returned a sensor-assay potency score (higher = more potent) of -0.855.
TAACTTGACAGGGTGAAGCTGT yielded a sensor-assay potency score (higher = more potent) of -0.16.
Sequence TTTCTTGTCCAGAAGTTCCAAG displayed a sensor-assay potency score (higher = more potent) of -1.12.
Regarding TCTCTGATCTCTTTGATGGTGG, the sensor-assay potency score (higher = more potent) was -0.142.
As for TGTTGGTACACTCCTGACTTGT, the sensor-assay potency score (higher = more potent) was -1.2.
Consider TAGTTGACCAGCTCATCCGACA, for which the sensor-assay potency score (higher = more potent) is -0.966.
TTTTCTTGTCCAGAAGTTCCAA registered a sensor-assay potency score (higher = more potent) of -0.152.
On to TTGTAGAGCAGGAAGTCCGAAT, for which the sensor-assay potency score (higher = more potent) is -0.653.
In the case of TTTTTGTAGATCTCGGCCATGA, the sensor-assay potency score (higher = more potent) is -0.154.
In the case of TTCTCGCTATTGGAGACGCTGT, the sensor-assay potency score (higher = more potent) was -1.66.
Sequence TTCTGATTCGATTCCACAGTGA registered a sensor-assay potency score (higher = more potent) of -0.73.
Regarding TTCCACAGTGATCCTGTCCTCT, the sensor-assay potency score (higher = more potent) was -0.145.
Still for that read-out and setting: next, TGACGTGTTGGTACACTCCTGA: 0.569; TCGGTAAACATAACTCTCTGGG: -0.352.

In another experiment the target is CTSH. The experiment is described as above. Particulars: shRNA.
TGCTTAGACATCCATGACTTGA registered a sensor-assay potency score (higher = more potent) of -1.27.
On the same count and under the same terms, the result for TTCCTCGTCATAGATTGTGATG reads -1.43; that for TGTGATGTTGGCTACATCCTTG, -0.0306.
Turning to TCGTCATAGATTGTGATGTTGG, the sensor-assay potency score (higher = more potent) is -0.963.
Consider TTCTATACATCATGAAGTCCTG, for which the sensor-assay potency score (higher = more potent) is -0.782.
In turn, AAGGACAGCATCTTTCCGGTTG yielded a sensor-assay potency score (higher = more potent) of 0.018.
Turning to TTATCTTCCTCCAGTTGCTGGC, the sensor-assay potency score (higher = more potent) is -0.0224.
Sequence TACTGTAGGTCTTACGGTGCTT displayed a sensor-assay potency score (higher = more potent) of -0.0767.
In turn, TATATGTGGAAAGTAGCCCTTC yielded a sensor-assay potency score (higher = more potent) of 0.309.
TTTATCTGGAGTTTTATGGCAG: the sensor-assay potency score (higher = more potent) is -0.245.
